# According to PubChem BioAssay AID1159580 (chemical genetic matrix, 2015):
# Among all 5,500 compounds or so, about 2,000 (36%) were called active. Roughly 18% stayed inconclusive and do not appear here. The list shows a part of the results. Values without a mark were called inactive. Rule as the data show it: active = normalized growth mostly below about 0.91 (no sharp cut-off); inconclusive = no clear call, values can overlap the other calls; inactive = mostly above about 0.92.
# Assay: chemical genetic growth profiling, strain panel (AID 1159580);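 also: tested at 20 µM; growth read once vehicle control cultures reached saturation at 30 °C; 1 = growth at the plate median or of vehicle wells; lower values mean less growth of the strain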
# Conditions: growth OD
# [1] = S. cerevisiae deletion strains, locus YAL013W, strain DEP1, active compounds read low
# [2] = S. cerevisiae deletion strains, locus YBR229C, strain ROT2, active compounds read low
# [3] = S. cerevisiae deletion strains, locus YCL061C, strain MRC1, active compounds read low
# [4] = S. cerevisiae deletion strains, locus YDL101C, strain DUN1, active compounds read low
# [5] = S. cerevisiae deletion strains, locus YDR150W, strain NUM1, active compounds read low
# [6] = S. cerevisiae deletion strains, locus YEL061C, strain CIN8, active compounds read low
# [7] = S. cerevisiae deletion strains, locus YGR078C, strain PAC10, active compounds read low
# [8] = S. cerevisiae deletion strains, locus YHR030C, strain SLT2, active compounds read low
# [9] = S. cerevisiae deletion strains, locus YHR087W, strain rtc3, active compounds read low
# [10] = S. cerevisiae deletion strains, locus YJL187C, strain SWE1, active compounds read low
# [11] = S. cerevisiae deletion strains, locus YJR043C, strain POL32, active compounds read low
# [12] = S. cerevisiae deletion strains, locus YJR075W, strain HOC1, active compounds read low
# [13] = S. cerevisiae deletion strains, locus YLR039C, strain RIC1, active compounds read low
# [14] = S. cerevisiae deletion strains, locus YLR058C, strain SHM2 (second series), active compounds read low
# [15] = S. cerevisiae deletion strains, locus YLR085C, strain ARP6, active compounds read low
# [16] = S. cerevisiae deletion strains, locus YLR262C, strain YPT6, active compounds read low
# [17] = S. cerevisiae deletion strains, locus YML094W, strain GIM5, active compounds read low
# [18] = S. cerevisiae deletion strains, locus YMR219W, strain ESC1, active compounds read low
# [19] = S. cerevisiae deletion strains, locus YMR263W, strain SAP30, active compounds read low
# [20] = S. cerevisiae deletion strains, locus YNL153C, strain GIM3, active compounds read low
# [21] = S. cerevisiae deletion strains, locus YNL298W, strain CLA4 (second series), active compounds read low
# [22] = S. cerevisiae deletion strains, locus YNL322C, strain KRE1, active compounds read low
# [23] = S. cerevisiae deletion strains, locus YNR030W, strain Alg12, active compounds read low
# [24] = S. cerevisiae deletion strains, locus YOL006C, strain TOP1, active compounds read low
# [25] = S. cerevisiae deletion strains, locus YPL055C, strain LGE1, active compounds read low
# [26] = S. cerevisiae deletion strains, locus YPL241C, strain CIN2, active compounds read low
# [27] = S. cerevisiae deletion strains, locus YPR135W, strain CTF4, active compounds read low
# [28] = S. cerevisiae strains, strain wild type, active compounds read low
compound,measurement,setting,value
N#CCCN(CC1CCCO1)C(=S)Nc1cc(C(F)(F)F)cc(C(F)(F)F)c1 (stereo not given),normalized growth,[1],1.01
same,normalized growth,[2],0.965
same,normalized growth,[3],0.994
same,normalized growth,[4],0.991
same,normalized growth,"S. cerevisiae deletion strains, locus YDL134C, strain PPH21, active compounds read low",0.95
same,normalized growth,[5],0.953
same,normalized growth,[6],0.982
same,normalized growth,[7],0.985
same,normalized growth,[8],0.882
same,normalized growth,[9],0.979
same,normalized growth,[10],1
same,normalized growth,[11],0.938
same,normalized growth,[12],0.918
same,normalized growth,"S. cerevisiae deletion strains, locus YKL190W, strain CNB1, active compounds read low",1.02
same,normalized growth,[13],0.86
same,normalized growth,[14],1.01
same,normalized growth,[15],0.85
same,normalized growth,[16],0.908
same,normalized growth,[17],0.888
same,normalized growth,[18],0.996
same,normalized growth,[19],0.978
same,normalized growth,[20],1
same,normalized growth,[21],0.985
same,normalized growth,[22],1
same,normalized growth,[23],0.829 (active)
same,normalized growth,[24],0.903
same,normalized growth,[25],0.866
same,normalized growth,[26],0.797 (active)
same,normalized growth,[27],0.827
same,normalized growth,[28],1.02
CN(C)C=Nc1ncccc1OCc1ccc(Cl)c(Cl)c1,normalized growth,[1],0.973
same,normalized growth,[2],0.989
same,normalized growth,[3],0.945
same,normalized growth,[4],0.951
same,normalized growth,[5],0.851
same,normalized growth,[6],0.951
same,normalized growth,[7],0.964
same,normalized growth,"S. cerevisiae deletion strains, locus YGR229C, strain SMI1, active compounds read low",0.967
same,normalized growth,[8],0.47 (active)
same,normalized growth,[9],1.04
same,normalized growth,[10],0.959
same,normalized growth,[11],0.951
same,normalized growth,[12],1
same,normalized growth,[13],1.05
same,normalized growth,[14],1
same,normalized growth,[15],0.722 (active)
same,normalized growth,[16],1.05
same,normalized growth,[17],0.923
same,normalized growth,[18],0.987
same,normalized growth,[19],0.963
same,normalized growth,[20],0.94
same,normalized growth,[21],0.788 (active)
same,normalized growth,[22],0.978
same,normalized growth,[23],0.926
same,normalized growth,[24],0.563 (active)
same,normalized growth,[25],0.995
same,normalized growth,[26],0.888
same,normalized growth,[27],0.756
same,normalized growth,[28],0.878 (active)
O=C(NCc1ccc(Cl)c(Cl)c1)c1cccnc1OCC(F)(F)F,normalized growth,"S. cerevisiae deletion strains, locus YAR019C, strain CDC15, active compounds read low",0.956
same,normalized growth,"S. cerevisiae deletion strains, locus YBL105C, strain PKC1, active compounds read low",0.951
same,normalized growth,"S. cerevisiae deletion strains, locus YBR135W, strain CKS1, active compounds read low",0.947
same,normalized growth,"S. cerevisiae deletion strains, locus YBR136W, strain MEC1, active compounds read low",0.97
same,normalized growth,"S. cerevisiae deletion strains, locus YBR160W, strain CDC28, active compounds read low",0.961
same,normalized growth,"S. cerevisiae deletion strains, locus YDL017W, strain CDC7, active compounds read low",0.955
same,normalized growth,"S. cerevisiae deletion strains, locus YDL028C, strain MPS1, active compounds read low",0.97
same,normalized growth,[4],0.958
same,normalized growth,"S. cerevisiae deletion strains, locus YDL108W, strain KIN28, active compounds read low",0.947
same,normalized growth,"S. cerevisiae deletion strains, locus YDL132W, strain cdc53, active compounds read low",0.952
same,normalized growth,"S. cerevisiae deletion strains, locus YDL214C, strain PRR2, active compounds read low",0.971
same,normalized growth,"S. cerevisiae deletion strains, locus YDR052C, strain DBF4, active compounds read low",0.971
same,normalized growth,"S. cerevisiae deletion strains, locus YDR054C, strain cdc34, active compounds read low",0.958
same,normalized growth,"S. cerevisiae deletion strains, locus YDR226W, strain ADK1, active compounds read low",0.967
same,normalized growth,"S. cerevisiae deletion strains, locus YDR477W, strain SNF1, active compounds read low",0.974
same,normalized growth,"S. cerevisiae deletion strains, locus YER123W, strain YCK3, active compounds read low",0.949
same,normalized growth,"S. cerevisiae deletion strains, locus YER133W, strain GLC7, active compounds read low",0.961
same,normalized growth,"S. cerevisiae deletion strains, locus YFL009W, strain cdc4, active compounds read low",0.966
same,normalized growth,"S. cerevisiae deletion strains, locus YFL029C, strain CAK1, active compounds read low",0.955
same,normalized growth,"S. cerevisiae deletion strains, locus YFR003C, strain YPI1, active compounds read low",0.949
same,normalized growth,"S. cerevisiae deletion strains, locus YFR019W, strain FAB1, active compounds read low",0.97
same,normalized growth,"S. cerevisiae deletion strains, locus YFR028C, strain CDC14, active compounds read low",0.947
same,normalized growth,"S. cerevisiae deletion strains, locus YGR040W, strain KSS1, active compounds read low",0.965
same,normalized growth,"S. cerevisiae deletion strains, locus YGR052W, strain FMP48, active compounds read low",1.02
same,normalized growth,"S. cerevisiae deletion strains, locus YGR092W, strain DBF2, active compounds read low",0.932
same,normalized growth,[8],1.04
same,normalized growth,"S. cerevisiae deletion strains, locus YHR079C, strain IRE1, active compounds read low",1.03
same,normalized growth,"S. cerevisiae deletion strains, locus YHR082C, strain KSP1, active compounds read low",1.06
same,normalized growth,"S. cerevisiae deletion strains, locus YHR205W, strain SCH9, active compounds read low",0.95
same,normalized growth,"S. cerevisiae deletion strains, locus YIL147C, strain SLN1, active compounds read low",0.958
same,normalized growth,"S. cerevisiae deletion strains, locus YJL095W, strain BCK1, active compounds read low",1.02
same,normalized growth,"S. cerevisiae deletion strains, locus YJL128C, strain PBS2, active compounds read low",0.9
same,normalized growth,"S. cerevisiae deletion strains, locus YJL157C, strain FAR1, active compounds read low",0.973
same,normalized growth,"S. cerevisiae deletion strains, locus YJR016C, strain ILV3, active compounds read low",0.965
same,normalized growth,"S. cerevisiae deletion strains, locus YJR066W, strain TOR1 (second series), active compounds read low",0.972
same,normalized growth,"S. cerevisiae deletion strains, locus YJR066W, strain TOR1, active compounds read low",1.07
same,normalized growth,"S. cerevisiae deletion strains, locus YKL048C, strain ELM1, active compounds read low",0.951
same,normalized growth,"S. cerevisiae deletion strains, locus YKL067W, strain YNK1, active compounds read low",0.955
same,normalized growth,"S. cerevisiae deletion strains, locus YKL101W, strain HSL1, active compounds read low",0.968
same,normalized growth,"S. cerevisiae deletion strains, locus YKL193C, strain SDS22, active compounds read low",0.951
same,normalized growth,"S. cerevisiae deletion strains, locus YKL203C, strain TOR2, active compounds read low",1.04
same,normalized growth,"S. cerevisiae deletion strains, locus YLR113W, strain HOG1, active compounds read low",0.891
same,normalized growth,"S. cerevisiae deletion strains, locus YLR133W, strain CKI1, active compounds read low",0.965
same,normalized growth,"S. cerevisiae deletion strains, locus YLR403W, strain SFP1, active compounds read low",0.978
same,normalized growth,"S. cerevisiae deletion strains, locus YML070W, strain DAK1, active compounds read low",0.944
same,normalized growth,"S. cerevisiae deletion strains, locus YMR001C, strain CDC5, active compounds read low",0.937
same,normalized growth,"S. cerevisiae deletion strains, locus YMR205C, strain PFK2 (second series), active compounds read low",0.958
same,normalized growth,"S. cerevisiae deletion strains, locus YMR277W, strain FCP1, active compounds read low",0.947
same,normalized growth,"S. cerevisiae deletion strains, locus YNL006W, strain LST8, active compounds read low",0.968
same,normalized growth,"S. cerevisiae deletion strains, locus YNL020C, strain ARK1, active compounds read low",0.968
same,normalized growth,"S. cerevisiae deletion strains, locus YNL161W, strain CBK1, active compounds read low",0.971
same,normalized growth,"S. cerevisiae deletion strains, locus YNL183C, strain NPR1, active compounds read low",0.99
same,normalized growth,"S. cerevisiae deletion strains, locus YNL207W, strain RIO2, active compounds read low",0.968
same,normalized growth,"S. cerevisiae deletion strains, locus YNL222W, strain SSU72, active compounds read low",0.953
same,normalized growth,"S. cerevisiae deletion strains, locus YNL307C, strain MCK1 (second series), active compounds read low",0.957
same,normalized growth,"S. cerevisiae deletion strains, locus YOL078W, strain AVO1, active compounds read low",0.963
same,normalized growth,"S. cerevisiae deletion strains, locus YOL136C, strain PFK27, active compounds read low",0.968
same,normalized growth,"S. cerevisiae deletion strains, locus YOR061W, strain CKA2, active compounds read low",0.945
same,normalized growth,"S. cerevisiae deletion strains, locus YOR119C, strain RIO1, active compounds read low",1.01
same,normalized growth,"S. cerevisiae deletion strains, locus YOR231W, strain MKK1, active compounds read low",1.03
same,normalized growth,"S. cerevisiae deletion strains, locus YOR329C, strain SCD5, active compounds read low",0.969
same,normalized growth,"S. cerevisiae deletion strains, locus YPL031C, strain PHO85, active compounds read low",0.97
same,normalized growth,"S. cerevisiae deletion strains, locus YPL153C, strain RAD53, active compounds read low",0.968
same,normalized growth,"S. cerevisiae deletion strains, locus YPL204W, strain HRR25, active compounds read low",0.971
same,normalized growth,"S. cerevisiae deletion strains, locus YPL209C, strain IPL1, active compounds read low",0.968
same,normalized growth,"S. cerevisiae deletion strains, locus YPL256C, strain CLN2, active compounds read low",0.995
same,normalized growth,"S. cerevisiae deletion strains, locus YPR025C, strain CCL1, active compounds read low",0.964
same,normalized growth,"S. cerevisiae deletion strains, locus YPR106W, strain ISR1, active compounds read low",0.961
same,normalized growth,"S. cerevisiae deletion strains, locus YPR111W, strain DBF20, active compounds read low",0.958
same,normalized growth,"S. cerevisiae deletion strains, strain NNK1, active compounds read low",0.959
same,normalized growth,"S. cerevisiae deletion strains, strain TSCII, active compounds read low",0.958
